# Results as given in PubChem BioAssay AID2315 (National Center for Advancing Translational Sciences (NCATS), 2010).
# Out of some 290,000 compounds screened, about 27,000 (9.3%) were called active. Cut-off read from the data, not from the text of the source: active = inhibition mostly above about 28% (no sharp cut-off); inactive = mostly below about 43%. The full list was thinned out, with actives kept by preference.
# Assay: A qHTS for Small Molecule Inhibitors of Shiga Toxin; note: 0% is about no effect
# Conditions: Vero cells, Shiga toxin protein synthesis inhibition reporter; at 38.7 µM, hits give high values
row,Compound,inhibition
1,O=C(CSc1ccc(-c2ccc(Br)cc2)nn1)NCC1CCCO1 (stereo not given),2.72% (inactive)
2,COc1ccc(C(=O)Nc2ccccc2C(=O)N/N=C/c2ccccc2OC)cc1,89.2% (active)
3,Cc1ccc(-c2ccc(/C=C(\C#N)C(N)=S)o2)c([N+](=O)[O-])c1,19.2% (active)
4,COc1ccc(-c2noc(CN(C)S(=O)(=O)c3ccc(C)cc3)n2)cc1,-3.7% (inactive)
5,Cc1c(C(=O)N2CCCc3ccccc32)oc2ccccc12,33.8% (inactive)
6,COc1ccc(C(=O)NC(=S)NNC(=O)CCc2ccccc2)cc1,18.3% (inactive)
7,Cc1noc(C)c1-c1ccc2ncnc(NCc3ccc(F)c(F)c3)c2c1,10.1% (inactive)
8,C=CCSc1nnc(NC(=O)c2ccc(NC(C)=O)cc2)s1,26.6% (inactive)
9,C=C(C)CSc1nc(N)c2c3c(sc2n1)CCC3,77.1% (active)
10,CCC(=O)NCCc1nc2ccccc2n1CC,-5.67% (inactive)
11,CC(C)(C)Nc1nc(-c2ccccn2)nc2ccccc12,-14.9% (inactive)
12,CCOC(=O)C1(Cc2ccccc2C)CCCN(C(=O)c2ccc(COC)o2)C1 (stereo not given),121% (active)
13,COc1cccc(CC2(CO)CCCN(CC3=Cc4cc(OC)ccc4OC3)C2)c1 (stereo not given),-9.4% (inactive)
14,COc1ccc(SCc2noc(C(=O)NCC3CCCO3)c2C(=O)O)cc1 (stereo not given),-6.14% (inactive)
15,O=C(c1cccs1)N1CCCC(c2nc(-c3ccc(F)cc3)no2)C1 (stereo not given),82.3% (active)
16,COc1cccc(NC(=O)COC(=O)CCOc2ccccc2OC)c1,-8.03% (inactive)
17,CCOc1cccc(-n2nnnc2-c2ccc(OC)cc2)c1,0.378% (inactive)
18,Cc1ccc(OCC(=O)Nc2ccc(N3CCN(C(=O)c4ccco4)CC3)cc2)c(C)c1,-6.09% (inactive)
19,N/C(=N\OC(=O)CCC1CCCCC1)c1ccccn1,84.9% (active)
20,N#C[C@]1(S(=O)(=O)c2ccccc2)C[C@@H]2ON=C(c3cccc(Br)c3)[C@@H]2C1,-6.42% (inactive)
21,CCCC[C@H]1COCCS(=O)(=O)N1Cc1cccc(Cl)c1,-0.556% (inactive)
22,Cc1ccc(-n2ncc3c2CC(C)(C)CC3NC(=O)Cc2c(C)noc2C)cc1 (stereo not given),-6.91% (inactive)
23,CC(=O)Oc1ccc(C)cc1N1C(=O)c2ccc(C(=O)O)cc2C1=O,21.4% (inactive)
24,CCOc1ccc(Br)cc1S(=O)(=O)Nc1ccc(C(=O)OC(C)C(=O)N(C)c2ccccc2)cc1 (stereo not given),-0.904% (inactive)

row,Compound,inhibition
1,Cc1ccc(S(=O)(=O)NCC(=O)N2CCOCCOCCOCCOCC2)cc1,-2.1% (inactive)
2,COc1ccc(CN2CC(C(=O)NC3CCCCC3)CC2=O)cc1 (stereo not given),-6.86% (inactive)
3,O=C(Nc1ccnn1C1CCN(Cc2cccc(OCCO)c2)CC1)C1CCCC1,-5.27% (inactive)
4,Cc1nn(Cc2ccccc2)c(C)c1NS(=O)(=O)c1ccccc1,-5.63% (inactive)
5,Cc1c(NC(=O)c2cc(-c3ccc(Br)cc3)on2)c(=O)n(-c2ccccc2)n1C,20% (inactive)
6,Cc1ccc(S(=O)(=O)NCC2CCC(C(=O)N3CCOCC3)CC2)cc1 (stereo not given),-3.33% (inactive)
7,Cc1nc2cc(NCc3cccs3)ccc2n1C,47.7% (active)
8,CCC1C(=O)NCCN1C(=O)c1ccc2nc(Cc3ccc(OC)cc3)oc2c1 (stereo not given),3.17% (inactive)
9,CCOc1ccc(NC(=O)C(C)N2C(=O)c3ccccc3C2=O)cc1 (stereo not given),-15.9% (inactive)
10,Cc1ccc(S(=O)(=O)Cc2cc(-c3ccc(Cl)cc3)no2)cc1,8.79% (inactive)
11,COc1ccc(/C=C/C(=O)Nc2ccc(C34CC5CC(CC(O)(C5)C3)C4)cc2)cc1OC,90.8% (active)
12,COc1ccc2c(c1)cc1n2CCN=C1NN,170% (active)
13,CC(=O)N1CCN(C(=O)C2(NC(=O)Nc3ccc(C)cc3)CCCCC2)CC1,23.1% (inactive)
14,CN(C(=O)CN1C(=O)S/C(=C\c2ccccc2F)C1=O)C1CCS(=O)(=O)C1 (stereo not given),-0.834% (inactive)
15,CSc1ccccc1N1CCN(CCCCCC(=O)NC2CCCc3ccccc32)CC1 (stereo not given),-5.33% (inactive)
16,O=C(NCc1cccc(Cl)c1)C1CCC(=O)N(C2CC2)C1 (stereo not given),1.78% (inactive)
17,O=C(Nc1cccc(F)c1)NC1CCCc2ccccc21 (stereo not given),-2.03% (inactive)
18,CC(=O)NC(CC(=O)O)c1ccc(F)cc1 (stereo not given),-5.08% (inactive)
19,O=C(NCCS(=O)(=O)N1CCN(c2ccccc2F)CC1)c1ccc(Br)o1,-0.576% (inactive)
20,Cc1cc(C)cc(NC(=O)N2CCCCCCC2)c1,-6.48% (inactive)
21,COc1ccc(-c2nc3n(c(=O)c2C#N)CCS3)c(OC)c1,-7.88% (inactive)
22,COc1ccccc1C1CCN(C(=S)Nc2ccc(Br)cc2)CC1,47.5% (active)
23,Oc1ccccc1CN1CCN(C(c2ccccc2)c2ccccc2)CC1,-6.21% (inactive)
24,O=C(Nc1cccc(Cl)c1)c1cc(S(=O)(=O)N2CCCCC2)c[nH]1,-7.57% (inactive)

row,Compound,inhibition
1,COc1ccc(C(=O)O)cc1S(=O)(=O)NCc1cccnc1,2.47% (inactive)
2,COc1cccc(C(=O)c2sc3nc(-c4ccccc4)cc(C(F)(F)F)c3c2N)c1,-1.9% (inactive)
3,CCOc1ccc(NC(=O)c2cccc3c2C(=O)N(CC2CCCO2)C3)cc1 (stereo not given),11.4% (inactive)
4,Cc1n[nH]c(=O)n1-c1ccc(C(C)C)cc1,-1.39% (inactive)
5,CCOC(=O)[C@@H]1[C@H]2COc3cc(OC)ccc3[C@@H]2N2C(=O)N(c3cccc(C)c3)C(=O)[C@@]12C,-1.2% (inactive)
6,COCCN1C(=O)C(=O)/C(=C(/O)c2ccc(S(=O)(=O)N3CCCCC3)cc2)C1c1ccc(OC)c(OC)c1 (stereo not given),11% (inactive)
7,O=C(Nc1ccccc1F)c1ccc(Cn2cc(Br)cn2)cc1,71.1% (active)
8,CCOC(=O)C(=O)Nc1nc(-c2ccccc2)c(CC)s1,-12% (inactive)
9,Cc1ccc(C(=O)Cn2cc([N+](=O)[O-])nc2C)cc1,-7.99% (inactive)
10,Cc1c(Cl)cccc1NC(=O)[C@@]1(CC(=O)O)CC(/C=C/c2ccccc2)=NO1,4.14% (inactive)
11,COc1cccc(-n2c(=S)sc3c(=O)n(-c4ccccc4OC)c(SCC4OCCO4)nc32)c1,-11.3% (inactive)
12,CC(C)c1ccc(N(C(=O)c2ccco2)C(C(=O)NC2CCCC2)c2cccnc2)cc1 (stereo not given),22.5% (inactive)
13,CC[C@]1(c2ccccc2OC)C(=O)N(C(=O)OC)N1C(=O)OC,35.6% (active)
14,O=C(NCCc1csc(-c2ccccc2)n1)c1ccccc1F,40.5% (inactive)
15,CCn1c2ccccc2c2cc(NC(=O)C/C(C)=N/NC(=O)c3ccccc3N)ccc21,131% (active)
16,Cc1cccc(NC(=O)c2nc(S(=O)(=O)Cc3ccccc3)ncc2Cl)c1,34.1% (active)
17,CCC(=O)Nc1ccc(S(=O)(=O)Nc2c(NC)c3ccccc3oc2=O)cc1,8.69% (inactive)
18,COc1ccc(CNC(=O)C(C)NCc2ccccc2Cl)cc1 (stereo not given),-9.04% (inactive)
19,Cc1cccn2c(=O)c(C=O)c(Nc3ccc(S(N)(=O)=O)cc3)nc12,3.64% (inactive)
20,Cc1cccnc1CC(C)NC(=O)c1cc(COc2cncc(Cl)c2)on1 (stereo not given),47.9% (active)
21,COc1ccc(N(CC(=O)N2CCCCCC2)S(=O)(=O)c2ccccc2)cc1,32.1% (inactive)
22,CN(C)C(=S)Nc1ccc(Br)cc1Cl,23.8% (inactive)
23,O=C1CCc2cc(S(=O)(=O)N3CCC(C(=O)NCc4ccccc4Cl)CC3)ccc2N1,-4.83% (inactive)
24,Cc1cccc(N=Nc2c(O)[nH]c3ccc(F)cc23)c1,143% (active)

row,Compound,inhibition
1,COc1ccc(N2CCN(C(=S)Nc3ccc(S(N)(=O)=O)cc3)CC2)cc1,-17.7% (inactive)
2,Cc1ccsc1/C=C1\SC(N2CCOCC2)=NC1=O,111% (active)
3,CNc1nc(-c2ccccc2)cc(-c2ccccc2)n1,1.28% (inactive)
4,O=C(c1noc2c1CCCC2)N1CCc2ccccc2C1,67.4% (active)
5,COc1cc(OC)cc(C(=O)OCC(=O)Nc2sccc2C(N)=O)c1,-3.26% (inactive)
6,CC(=O)Nc1ccc(CC#N)cc1,-1.48% (inactive)
7,O=C(NC1Cc2ccccc2C1)c1cc(COc2cccc(C(F)(F)F)c2)on1,-0.154% (inactive)
8,Cc1ccc(SCCC(=O)NCc2ccccn2)cc1,-6.02% (inactive)
9,CC(=O)c1cc(C#N)c(N2CC(C)OC(C)C2)nc1C (stereo not given),-8.18% (inactive)
10,O=C(/C=C/c1ccccc1)c1ccoc1,26% (inactive)
11,Cc1n[nH]c(C)c1S(=O)(=O)N1CCCC(C(=O)Nc2ccc(Br)cc2)C1 (stereo not given),3.93% (inactive)
12,NS(=O)(=O)c1ccc(NC(=S)NC(=O)c2cccc(Br)c2)cc1,4.4% (inactive)
13,Cc1cc(S(=O)(=O)NCc2ccccn2)c(Cl)cc1Cl,-4.73% (inactive)
14,COc1cccc(NC(=O)C/C(C)=N/NC(=O)C2CCCCC2)c1,5.94% (inactive)
15,CC(=O)N1C(=O)C2(Nc3ccccc3N2)c2ccccc21,-7.58% (inactive)
16,N/C(=N\OC(=O)CC1CCCCC1)c1ccccc1,107% (active)
17,O=C(CNC(=O)c1ccc(Br)o1)Nc1ccccc1,-4.27% (inactive)
18,CC(NC(=O)CCCC1CCCCC1)c1ccc(S(N)(=O)=O)cc1 (stereo not given),-5.49% (inactive)
19,O=C(Nc1ccc2c(c1)OCCO2)c1ccc(Cl)c(S(=O)(=O)N2CCCCC2)c1,147% (active)
20,COc1ccc(C2=NS(=O)(=O)N(C)C(C(=O)NC(C)c3ccccc3)=C2)cc1 (stereo not given),10.4% (inactive)
21,O=C(c1cc2ccccc2o1)N1CCN(c2cccc(C(F)(F)F)c2)CC1,-15.8% (inactive)
22,COCCn1cnc2c1c(=O)n(CC(=O)NN)c(=O)n2Cc1ccccc1,14.2% (inactive)
23,CC1(C)C2CC=C(/C=N/NC(=O)c3ccc(Cl)cc3)C1C2 (stereo not given),30.5% (inactive)
